TDP1 cell noCPT = qHTS for Inhibitors of human tyrosyl-DNA phosphodiesterase 1 (TDP1): qHTS in cells in absence of CPT; DT40 Tdp1-/- hTDP1 cells, no CPT, ATP luminescence, 48 h; Potency, µM (highest dose often 46.2 µM), for the others: at the top dose activity change, negative = growth inhibition, usual class: inhibitors; actives 15% (n = 420,000); note: potency is the fitted concentration of half-maximal effect; % is set by controls: 0 for no effect and ±100 for the full control effect; nearly all actives have a fitted effect of over 55% in size
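Seeded 400 DT40-hTDP1 cells/well (vehicle DMSO, no 20 nM CPT); pinned compounds; ≥48 hr at 37 °C; CellTiter-Glo luminescence as viability measure.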
IL1B secr inh = inhibitors of inflammasome signaling (IL-1 beta secretion) | activity change, % at 57.5 µM | actives 4.7% (n = 360,000) | THP-1 LPS/ATP IL-1B secretion, AlphaLISA, 16 h; stronger effect = lower value | AID 743279; in the data active = activity change below about -50%; inconclusive = mostly about -30% to -49%; note: % is set by controls: 0 for no effect and ±100 for the full control effect
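THP-1 cells pretreated 1 hr with compounds (up to 57.5 uM final), then stimulated with LPS (250 ng/mL final) plus ATP (1.25 mM final); secreted IL-1B measured by AlphaLISA after 16 hr, decreased signal indicating inhibition.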
HepG2 viability = kills HepG2 cells in TGF-b inhibitor counter-screen; HepG2 CAGA-GFP viability, ATP luminescence, 18 h; actives 0.76% (n = 410,000); Potency, µM (doses to about 46.1 µM), inactives show at the highest dose activity change, negative = cytotoxicity, usual class: cytotoxic; note: potency is the fitted concentration of half-maximal effect
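HepG2 CAGA-GFP cells (1000/well, DMEM with 1% FBS) received compound, then TGF-beta at 500 pg/mL final, and were incubated 18 hours at 37 degrees C. Viability was read by CellTiter-Glo luminescence. Media-only wells were set as complete cell-killing and DMSO as no toxicity.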
S-ASM inh = inhibitors of human secretory acid sphingomyelinase | P17405 | placental ASM, HMU-PC fluorogenic substrate, 60 min | Potency, µM (top dose mostly 57.5 µM), without a hit: top-dose activity change, negative = inhibition, hits mostly inhibitors | actives 0.006% (n = 340,000) | AID 504937; note: potency is the fitted concentration of half-maximal effect
Target sequence (P17405 47-631 limits assumed): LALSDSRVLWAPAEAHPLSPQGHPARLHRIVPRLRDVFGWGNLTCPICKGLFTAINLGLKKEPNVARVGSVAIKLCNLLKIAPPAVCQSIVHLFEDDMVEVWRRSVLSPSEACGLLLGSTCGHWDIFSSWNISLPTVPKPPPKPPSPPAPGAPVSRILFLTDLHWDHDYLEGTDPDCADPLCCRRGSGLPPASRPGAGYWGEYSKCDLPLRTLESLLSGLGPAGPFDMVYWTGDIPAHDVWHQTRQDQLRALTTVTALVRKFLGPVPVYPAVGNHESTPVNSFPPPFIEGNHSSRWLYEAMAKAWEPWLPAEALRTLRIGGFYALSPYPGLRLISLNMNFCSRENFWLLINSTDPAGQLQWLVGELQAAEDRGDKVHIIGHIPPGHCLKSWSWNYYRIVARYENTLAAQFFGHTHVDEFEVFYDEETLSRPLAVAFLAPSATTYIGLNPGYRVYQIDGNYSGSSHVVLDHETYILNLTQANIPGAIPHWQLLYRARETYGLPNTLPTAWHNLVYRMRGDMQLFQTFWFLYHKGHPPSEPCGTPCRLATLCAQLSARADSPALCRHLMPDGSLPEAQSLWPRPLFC
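Steps: dispense placental human ASM, pin compound, wait 10 min at room temperature, add HMU-PC0 substrate at 9 uM final, incubate 60 min at 37 °C, add stop solution raising pH to 10, read fluorescence.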
TDP1 cell CPT = DT40-hTDP1 cell growth loss with CPT; chicken DT40 Tdp1-/-;hTDP1 cells + 20 nM CPT, ATP luminescence, 48 h; Potency, µM (titrated, usually from 46.2 µM), for inactives: at the highest dose activity change, negative = growth inhibition, actives largely listed as inhibitors; actives 12% (n = 420,000); note: potency is the fitted concentration of half-maximal effect; % is set by controls: 0 for no effect and ±100 for the full control effect; nearly all actives have a fitted effect of over 55% in size
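Cell growth measured by CellTiter-Glo luminescence after a minimum 48 h, 37 C compound exposure with 20 nM CPT in Tdp1-knockout DT40 cells stably expressing hTDP1, seeded 400/well; qHTS titration format.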
TGFb SMAD3 inh = blocks TGF-b signaling; Potency, µM (doses to about 46.1 µM), inactives show top-dose activity, negative = inhibition, actives largely listed as inhibitors; actives 1.2% (n = 410,000); HepG2 CAGA-GFP TGF-b/SMAD3 reporter, GFP fluorescence, 18 h; TGF-beta stimulated, 500 pg/mL final; note: potency is the fitted concentration of half-maximal effect; % is set by controls: 0 for no effect and ±100 for the full control effect; nearly all actives have a fitted effect of over 65% in size
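GFP signal (ex488/em500-530) from TGF-beta-stimulated HEPG2 CAGA-GFP cells, 500 pg/mL final, 18 h at 37 degrees C in DMEM plus 1% FBS, normalized to unstimulated and DMSO-stimulated controls.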
* hit, by the source's call; i = inactive; ? = inconclusive; / = not tested or not shown; ! = not active in a repeat; [ ] = dose if it differs, or a comment. This is a sample that favours compounds with a hit; in the whole collection about 19% have one here. Unless noted, calls come from the whole dose curve; as a rule, active = well fitted curve in the direction sought with a large enough effect; inconclusive = small, poorly fitted or top-dose-only effect, or another doubt; inactive = no such curve, though single readings can be large; an effect the other way counts as inactive or inconclusive.

SMILES	TDP1 cell noCPT	IL1B secr inh	HepG2 viability	S-ASM inh	TDP1 cell CPT	TGFb SMAD3 inh
Cc1ccc(S(=O)(=O)N(C)C)cc1NC(=O)c1cc(C(C)(C)C)nn1Cc1ccccc1	?	-11	0%	-11%	23µM*	0%
CC(C)c1ccc(/C=C2\SC(=S)N(CCC(=O)N3CCCCC3CCO)C2=O)cc1 (configuration not stated)	21µM*	-51*	-20%	-23%	?	-23%
COc1ccc(-c2c(C#Cc3ccc(N(C)C)cc3)c3ccccc3n2C)cc1	?	-8	-24%	i	23µM*	?
COc1ccc(Nc2nc(N)nc(CSC(=S)N3CCN(c4ccccc4)CC3)n2)cc1	18µM*	-15	-61%	-2%	?	-1%
c1ccc(-n2c(SCC3CCCCO3)nnc2-c2cccs2)cc1 (configuration not stated)	?	-11	-29%	2%	18µM*	-10%
Cc1cc(C)c(NC(=O)CN(C)S(=O)(=O)c2ccc3c(c2)c(=O)n(C)c(=O)n3C)c(C)c1	-30%	/	3%	/	-18%	?
COc1ccc(-c2nnc3sc(-c4ccccc4OC)nn23)cc1	?	-27	-6%	-1%	-20%	7%
CC(C)CC1=C/C(=C/c2ccc(-c3ccccc3)o2)C(=O)O1	16µM*	0	-4%	204%	?	-36%
C[C@]12C(=O)N(c3ccc(Cl)cc3)C(=O)N1[C@@H]1c3ccccc3OC[C@@H]1[C@H]2c1ccccc1	23µM*	-2	-17%	-9%	?	-2%
CCc1ccc2nc(NC(=O)c3cc(C)on3)sc2c1	8.2µM*	1	-38%	19%	9.2µM*	-20%
Cc1cc(C)c(OCC(=O)N/N=C/c2ccc3c(c2)OCO3)c(C)c1	5.8µM*	7	-7%	4%	2.9µM*	?
COCCCNC(=O)CN1C(=O)/C(=C/c2ccccc2)Sc2ccccc21	15µM*	-15	-20%	-3%	?	-6%
Cc1csc(=O)n1CC(=O)OCC(=O)Nc1ccc(C(N)=O)cc1	6.5µM*	0	5%	9%	-7%	22%
CCNc1ncc2nc(-c3ccccc3)c(=O)n(CCc3ccccc3)c2n1	-12%	/	/	/	2%	/
COC(=O)[C@@]12CCCCN1[C@H](c1ccc(-c3ccc(C(C)=O)cc3)c(OC)c1)[C@@H]1C(=O)N(C)C(=O)[C@@H]12	15µM*	-5	-21%	-4%	16µM*	-6%
Cc1ccc(S(=O)(=O)N(C)c2ccc(C(=O)N3CCC(C(N)=O)CC3)cc2)cc1	?	-2	-7%	6%	-13%	-1%
COC(=O)/C=C/COc1ccccc1[N+](=O)[O-]	13µM*	1	2%	4%	9.2µM*	13%
COc1ccc(NC(=O)C[C@H]2C(=O)N(c3ccc(Br)cc3)C[C@@H]2c2ccc(OC)cc2)cc1	21µM*	-27	-24%	/	?	-1%
O=C(C1CC1)N(Cc1nc2ccccc2c(=O)[nH]1)Cc1cccs1	?	0	0%	1%	?	-4%
CC1CN(Cc2cn(C)nc2-c2ccc(Oc3ccccc3)cc2)CCN1C (configuration not stated)	?	-64*	-3%	-2%	?	29%
COC(=O)c1cc(-c2ccccc2)sc1NC(=O)CN1C(=O)c2ccccc2C1=O	-27%	-62*	-13%	-2%	-22%	0%
CC(C)N(Cc1ccccc1)C(=O)COC(=O)C1CCN(c2ccc(C(F)(F)F)cn2)CC1	18µM*	6	-45%	-7%	16µM*	5%
Cc1cccc(Cc2c(C)nc3nc(SCc4ccccc4F)nn3c2C)c1	9.2µM*	/	4%	/	13µM*	10%
COC(CNC(=O)C1CCCN1C(=O)OCc1ccccc1)OC (configuration not stated)	-8%	-13	-4%	3%	-15%	-9%
Clc1ccc(C2Nc3cccc4cccc(c34)N2)cc1Cl	?	9	-22%	2%	?	2%
SMILES	TDP1 cell noCPT	IL1B secr inh	HepG2 viability	S-ASM inh	TDP1 cell CPT	TGFb SMAD3 inh
Cc1nc(NCc2ccccc2)sc1C(=O)Nc1ccccc1	?	-6	6%	-4%	-1%	5%
CC1(C(=O)O)CCCN(C(=O)c2cc3ccccc3s2)C1 (configuration not stated)	5%	19	5%	/	2%	-3%
CCN(CC)S(=O)(=O)c1ccc(C)c(NC(=O)CNc2cccc(S(=O)(=O)N3CCCC3)c2)c1	13µM*	3	-33%	-3%	18µM*	?
O=C(c1ccccc1)C(CN1CCCCC1)c1ccccc1 (configuration not stated)	2.1µM*	-102*	-94%	1%	1.8µM*	?
CCOC(=O)C1=C(O)/C(=C/c2cccc(OC)c2O)N=C1C	-17%	30	6%	-3%	?	19%
CCOc1ccc(S(=O)(=O)N2CCN(C(=O)Cc3n[nH]c(=O)c4ccccc34)CC2)cc1	?	18	-3%	-1%	-21%	-10%
CC1(C)N=C(N)N=C(N)N1c1ccccc1	0.13µM*	-7	-54%	5%	0.73µM*	-29%
O=C(CSc1ccccc1)N1CCN(c2ccccn2)CC1	?	-10	-10%	7%	4%	-1%
Cc1cccc(-c2cccc(NC(=O)C3CCCN(C(=O)c4ocnc4C)C3)c2)c1 (configuration not stated)	21µM*	0	2%	-4%	23µM*	-1%
CCOC(=O)C1=C(C)N(CCCCCC(=O)O)C(=O)NC1c1ccc([N+](=O)[O-])cc1 (configuration not stated)	-8%	24	-16%	-2%	16%	-8%
CCCCN1C(=O)C(CC(=O)NCCCN(C)C)CC(C(=O)N(C)C)=C1C (configuration not stated)	-6%	6	-7%	/	1%	3%
COc1cccc(C(=O)N2N=C(c3ccccn3)CC2(O)C(F)(F)F)c1 (configuration not stated)	4.6µM*	123	9%	-5%	21µM*	?
O=C(Cc1c(F)cccc1Cl)Nc1ccccc1C(=O)N1CCCCC1	-20%	6	0%	4%	-7%	10%
CC(N)c1csc(NC(=O)c2cc(C(C)(C)C)nn2Cc2ccccc2)n1 (configuration not stated)	21µM*	-55*	-99%	/	18µM*	22µM*
COc1ccc(C(=O)N(Cc2ccc(N(C)C)cc2)CC2CCCO2)cc1 (configuration not stated)	-16%	/	-1%	/	?	-27%
Cc1cc(C)c(C(=O)COC(=O)c2nn(C)c(=O)c3ccccc23)cc1C	-7%	30	0%	-8%	-18%	-1%
